PubChem BioAssay AID2524 (Sanford-Burnham Center for Chemical Genomics, 2010)
Screen size: about 330,000 compounds; about 540 (0.16%) were called active.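 How the source made its calls: active means activation factor of the enzyme at least 2-fold when tested at 20 µM; inactive means the rest.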 The full list was thinned out, with actives kept by preference.

What follows are compounds tested against Intestinal-type alkaline phosphatase (Homo sapiens) (UniProt P09923) (assay: human IAP activators, primary screen, biochemical, luminescence, uHTS (AID 2524)). Conditions: purified human IAP, CDP-Star luminescence, 30 min; at 10 µM; stronger effect = higher value; 1 = vehicle-only enzyme, 0 = enzyme-free background.
Intestinal-type alkaline phosphatase (Homo sapiens), sequence (P09923 whole entry, looked up): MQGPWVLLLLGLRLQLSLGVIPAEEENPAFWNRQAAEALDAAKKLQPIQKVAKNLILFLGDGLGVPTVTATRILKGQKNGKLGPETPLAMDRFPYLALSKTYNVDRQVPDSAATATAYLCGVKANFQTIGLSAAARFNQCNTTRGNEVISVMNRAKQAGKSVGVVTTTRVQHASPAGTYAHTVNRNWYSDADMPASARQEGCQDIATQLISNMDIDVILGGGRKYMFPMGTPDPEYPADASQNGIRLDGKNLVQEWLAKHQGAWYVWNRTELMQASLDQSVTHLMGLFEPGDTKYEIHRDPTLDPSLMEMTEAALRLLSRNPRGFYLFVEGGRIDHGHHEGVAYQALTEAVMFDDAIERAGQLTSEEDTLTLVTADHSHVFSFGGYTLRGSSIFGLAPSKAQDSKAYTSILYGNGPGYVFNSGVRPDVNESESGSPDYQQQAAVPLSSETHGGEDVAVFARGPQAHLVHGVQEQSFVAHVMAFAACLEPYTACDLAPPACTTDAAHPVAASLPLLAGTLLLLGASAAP

Activation factor, inactive:
CC(C)(C)OC(=O)NCCCCCNC(=O)c1nc[nH]c1C(=O)NCc1ccccc1 1.26
Cc1cccc(NC(=O)c2nc[nH]c2C(=O)NCC(=O)OCc2ccccc2)c1 1.09
CCC(C(=O)OCC(=O)Nc1ccc(C(=O)Nc2ccc(OC)cc2)cc1)c1ccccc1 (centres undefined) 1.08
C#CCOCCOCCOCCNc1nc(N2CCN(C(=O)CCCCCCCCCCNC(=O)[C@H](CCCCN)n3cc(C)nn3)CC2)nc(N2CCN(C(=O)CCCCCCCCCCNC(=O)[C@H](CO)n3cc(CCCSC)nn3)CC2)n1 1.1
CN1CCC(N(C)S(=O)(=O)c2ccc(NC(=O)c3cccc(C#N)c3)cc2)CC1 0.888
CCCCC(=O)NNC(=S)NC(=O)C(c1ccccc1)c1ccccc1 1.36
Cc1ccc(NC(=O)CCN2C(=O)c3ccccc3C2=O)cc1C 0.917
S=c1[nH]cc(-c2ccc(Cl)cc2)n1-c1ccccc1 1.42
COc1ccc(CC(=O)Nc2c3c(nn2-c2cccc(Cl)c2)CS(=O)C3)cc1 (centres undefined) 1.09
Cn1nnnc1SCC(=O)Nc1ccccc1C(=O)NC1CC1 0.94
CN(Cc1nc2ccc(F)cc2[nH]1)Cc1nc(CC2CC2)no1 0.896
CCOC(=O)c1sc(NC(=O)CSc2nc(C)cc(C(F)(F)F)n2)c(C#N)c1C 0.888
CCN=c1sc(C(=O)Nc2ccccc2)c(C)n1CC 1.04
Cn1c(N)c(C(=O)COC(=O)c2ccccc2NCc2ccco2)c(=O)n(C)c1=O 1.07
CN1CCc2c(sc3c2c(NCc2ccco2)nc2nnnn23)C1 1.04
CC(C)n1ncc2c(C(=O)Nc3ccc(CC#N)cc3)cc(C3CC3)nc21 0.958
CCn1cc(CN2CCC(C(=O)Nc3cccc(-c4cccc(Cl)c4)c3)CC2)cn1 1.12
O=C(CCCCO)c1ccc(O)c(Cl)c1 1.08
CCOc1ccc(C(=O)COC(=O)c2ccc(-n3cnnn3)cc2)cc1 1.05
CN1CCN(Cc2c(C(=O)N3CCc4ccccc4C3)nc3ccc(Cl)cn23)CC1 1.33
CC(NC(=O)C(=O)Nc1nccs1)c1ccccc1 (centres undefined) 1.05
Cc1cc(C)c2c(-n3cccc3)c(NC(=O)OCc3ccccc3)sc2n1 1.11
COCCN(C(=S)Nc1ccccc1OC)C1CCN(C(C)C)CC1 1.12
CN(C)C(=O)c1nc2ccc(Cl)cn2c1CNCc1cccc(OC(F)(F)F)c1 0.976
CN1CCN(CC(O)COCc2ccc3c(c2)OCO3)CC1 (centres undefined) 0.998
CCCCN1C(=O)CC(N2CCOCC2)C1=O (centres undefined) 1.04
Cc1ccccc1NC(=O)Cn1cc(C(=O)C2CC2)c2ccccc21 1.02
COc1ccccc1C(=O)NCC(=O)NCCSc1ccc(Br)cc1 1.02
[2H]C(CCOS(N)(=O)=O)c1ccccc1 (centres undefined) 0.959
Cc1nn(CC2CC2)c(=O)n1N(C)c1ncc(C(F)(F)F)cc1Cl 0.985
CN=C(Nc1cccc(S(=O)(=O)N2CCOCC2)c1)c1ccccc1 0.956
CCN(CC)S(=O)(=O)c1ccc(Cl)c(C(=O)NCCN2CCOCC2)c1 1.07
Cn1cnnc1SCC(=O)NNC(=O)COc1ccc(Br)cc1 1.79
C#CCOCCOCCOCCNc1nc(N2CCN(C(=O)CCCCCCCCCCNC(=O)Cn3cc(CCCCCN)nn3)CC2)nc(N2CCN(C(=O)CCCCCCCCCCNC(=O)[C@H](CO)n3cc(CCCSC)nn3)CC2)n1 0.934
CN(C)C(=O)c1ccc(NC(=O)c2ccccc2-c2ccccc2)cc1 1.16
COc1ccc(N2C(=O)NC(NS(=O)(=O)c3ccc(Cl)cc3)(C(F)(F)F)C2=O)cc1 (centres undefined) 0.861
COc1ccc(C(=O)NC2CC(C)(C)Cc3c2cnn3-c2ccccc2)c(OC)c1 (centres undefined) 1.07
CC1=C(C(=O)NC2CC(C)(C)Cc3c2cnn3-c2ccc(C)cc2)OCCO1 (centres undefined) 1.1
O=C(N/N=C/c1ccc(Br)o1)c1cncc(Br)c1 1.05
CC(=O)NC1C(Oc2ccc(C)cc2)OC2COC(c3ccco3)OC2C1O (centres undefined) 1.11
FC(F)(F)c1ccc(-n2cn[nH]c2=S)cc1 1.1
CC12COC3(C(=O)Nc4ccc(Cl)cn4)CC1CCC32C (centres undefined) 0.935
CC(C)CN(CC(C)C)CC(O)CN(c1ccccc1)S(=O)(=O)c1ccccc1[N+](=O)[O-] (centres undefined) 0.882
C[C@H](NC(=O)c1nc[nH]c1C(=O)NCC(=O)OC(C)(C)C)c1ccccc1 1.32
O=C(CSCc1ccccc1Cl)NNC(=O)c1ccccc1 1.25
Cc1ccc(OCC(=O)Nc2ccccc2C(=O)NC2CC2)cc1 0.945
O=C(NCCC1CCCCN1S(=O)(=O)c1ccc(Cl)cc1)C(=O)NCc1ccco1 (centres undefined) 1.03
O=C(COC(=O)/C=C/c1nc2ccccc2s1)Nc1ccccc1Oc1ccccc1 0.94
CCCN=C1NC(=O)C(CC(=O)NCCc2ccc(OC)c(OC)c2)S1 (centres undefined) 1.04
COc1cc(NC(=O)COC(=O)CSc2ccc3ccccc3c2)c(C)cc1[N+](=O)[O-] 1.12
Cc1cc2c(cc1C)[n+](C)cn2CC(O)COCC1CC=CCC1 (centres undefined) 0.897
Cc1ccc(OCC(=O)NCCCNC(=O)c2cccnc2)cc1C 1.06
CCOc1ccccc1N1C(=O)CC(Sc2nccc(C)n2)C1=O (centres undefined) 1.29
CC(C)NC(=O)NCCCCCCS(C)=O (centres undefined) 1.08
Cc1cc(C)c(C#N)c(SCC(=O)N(CC(C)C)C2CCS(=O)(=O)C2)n1 (centres undefined) 0.97
CNC(=O)CN1C(=O)NC(c2ccccc2)(c2ccccc2)C1=O 1.05
O=C(O)CSCc1ccc(C(=O)O)o1 0.943
COC(=O)c1cccc(N(C(=O)CNC(=O)c2cccs2)C(C(=O)NCC2CCCO2)c2ccc(OC)c(OC)c2)c1 (centres undefined) 0.951
Cc1ccc(C(=O)COC(=O)CCCC(=O)NC2CCCCC2)cc1[N+](=O)[O-] 0.908
COc1ccc(C(=O)NC2CC(C)(C)Cc3c2cnn3-c2ccccc2C)o1 (centres undefined) 1.38
Cc1cc(C(=O)NNC(=O)c2cccc(S(=O)(=O)N3CCOCC3)c2)c2ccccc2n1 0.981
FC(F)(F)c1cccc(Cc2noc(CN3CCC(N4CCCCC4)CC3)n2)c1 1.17
O=S(=O)(CCc1nc2ccccc2o1)c1ccc(Cl)cc1 0.959
O=C(NCc1ccccn1)Nc1ccc(Cl)cc1 1.08
COCCNS(=O)(=O)c1cc(Br)ccc1OC 0.874
O=C1COc2ccc(C(=O)CSc3ccc(Br)cc3)cc2N1 1.06
O=C(O)CCC(=O)Nc1ccc(OCC2CCCO2)cc1 (centres undefined) 0.853
CC(=O)N1CCN(C(=O)c2cccc(S(=O)(=O)Nc3ccc(C)cc3)c2)CC1 1.16
CC(C)N(C(=O)CSc1nc(COc2ccccc2)nc2ccccc12)C(C)C 0.961
Cc1ccc(OCC(=O)NNC(=S)NCc2ccccc2)cc1 1.08

Activation factor, active:
COc1ccc(CN2CCC(n3nccc3NC(=O)CCCc3ccccc3)CC2)cc1C 3.92
CCCCOC(=O)Nc1sc2nc(C)cc(C)c2c1-n1cccc1 2.01
COc1cc(NC(=O)NCC2CCN(Cc3ccc(C)cc3)CC2)cc(OC)c1OC 2.12
O=C(OCC1O[C@@H](OC(=O)c2cc(O)c(O)c(O)c2)[C@@H](OC(=O)c2cc(O)c(O)c(O)c2)[C@@H](OC(=O)c2cc(O)c(O)c(O)c2)[C@@H]1OC(=O)c1cc(O)c(O)c(O)c1)c1cc(O)c(O)c(O)c1 (some centres undefined) 3.98
Oc1cccc(/C=N/Nc2ccc(Cl)nn2)c1O 2.16
c1ccc2[nH]c(-c3nc4ccccc4[nH]3)nc2c1 2.1
O=C(Nc1ccc(Cl)cc1)c1ccsn1 4.15
COc1cccc(/C=N/NC(=O)c2[nH]nc3c2CCc2ccccc2-3)c1O 2.64
CCC(C(=O)Nc1ccc(C(C)C)cc1)c1ccccc1 (centres undefined) 2.92
Cc1cc(C)cc(NC(=O)NC2CCN(CC(=O)Nc3cccc(Cl)c3C)CC2)c1 3.04
Cc1ccc(O)c(-c2cc(C(=O)NCc3ccccc3)[nH]n2)c1 2.06
COc1cccc(/C=N\NC(=O)C2=NNC(=O)C2C)c1O (centres undefined) 2.88
OC(c1nc2ccc(F)cc2[nH]1)C(O)c1nc2ccc(F)cc2[nH]1 (centres undefined) 3.62
C#CCOCCOCCOCCNc1nc(N2CCN(C(=O)CCCCCCCCCCNC(=O)[C@H]([C@@H](C)CC)n3cc(CCCCN=C(N)N)nn3)CC2)nc(N2CCN(C(=O)CCCCCCCCCCNC(=O)[C@H](CO)n3cc(CCCSC)nn3)CC2)n1 2.98
